Screens (PubChem)
Tb PFK inh-1 = blocks T. brucei phosphofructokinase. T. brucei PFK, ADP-Glo luminescence. Potency, µM (top dose mostly 57.5 µM), for the others: at the highest dose activity, negative = inhibition, most hits filed as inhibitors. 330,000 tested, 0.17% active;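 note: 0% = uninhibited 1x PFK enzyme wells and -100% = no-enzyme wells; nearly all actives have a fitted effect of over 60% in size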
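Activity is normalized to no-enzyme wells (full inhibition) and 1.25 nM enzyme wells (no inhibition). Reaction: 0.5 mM F6P, 0.1 mM ATP, 45 min RT, ADP-Glo luminescence; concentration-response curves fitted and classed by quality.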
MBNL1 CUG block = inhibitors of human MBNL1 binding to CUG repeat RNA | Q9NR56 | TR-FRET MBNL1-His/biotin-(CUG)12 binding, 665/545 ratio | Potency, µM (doses to about 57.5 µM), without a hit: top-dose activity change, negative = inhibition, actives largely listed as inhibitors | 280,000 tested, 0.036% active; active = well fitted inhibition curve with a large enough effect in the signal ratio, with a control signal flat, not every such curve was filed as active; inconclusive = small, poorly fitted or top-dose-only effect, or effect the other way, or a change in a side signal; inactive = no such curve, though single readings can be large or run the other way; the % refers to the signal ratio; note: % is set by controls: 0 for no effect and ±100 for the full control effect
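TR-FRET between His-tagged MBNL1 and biotin-(CUG)12 RNA, detected with Tb anti-His antibody (0.055 ng/ul) and streptavidin-XL665 (5 nM), 60 min at room temperature. Compounds titrated 92 nM to 58 uM; 665/545 nm ratio normalized to buffer and complex controls.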
B2AR arrestin = agonists driving beta-arrestin recruitment to human beta2-adrenergic receptor; AID 492947; 330,000 tested, 0.02% active; P07550; Potency, µM (top dose mostly 46.1 µM), without a hit: at the highest dose activation, hits mostly activators; beta-arrestin recruitment to beta2AR, cell-based reporter;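 note: 0% = DMSO controls and full agonism = EC100 isoproterenol or metaproterenol; nearly all actives have a fitted effect of over 65% in size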
Target sequence (P07550 whole entry, looked up): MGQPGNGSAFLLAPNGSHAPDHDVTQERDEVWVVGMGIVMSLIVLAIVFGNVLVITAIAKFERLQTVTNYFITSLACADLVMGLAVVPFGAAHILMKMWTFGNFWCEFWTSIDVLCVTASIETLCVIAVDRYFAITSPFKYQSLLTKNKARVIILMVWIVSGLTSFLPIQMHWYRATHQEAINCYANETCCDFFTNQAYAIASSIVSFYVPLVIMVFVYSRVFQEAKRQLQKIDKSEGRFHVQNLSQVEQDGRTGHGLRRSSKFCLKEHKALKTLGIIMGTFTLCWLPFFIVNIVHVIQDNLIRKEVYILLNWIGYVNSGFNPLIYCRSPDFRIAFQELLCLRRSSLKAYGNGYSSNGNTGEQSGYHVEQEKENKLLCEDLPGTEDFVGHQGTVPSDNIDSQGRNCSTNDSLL
Chronic BCR inh = blocks chronic active B-cell receptor signaling. ABC-DLBCL IkBa-CBG/CBR reporter, luminescence ratio, 4 h. Potency, µM (titrated, usually from 46.1 µM), without a hit: at the top dose activity change, negative = inhibition, hits mostly inhibitors. 340,000 tested, 0.05% active; active = well fitted inhibition curve with a large enough effect in the signal ratio, with a control signal flat, not every such curve was filed as active; inconclusive = small, poorly fitted or top-dose-only effect, or effect the other way, or a change in a side signal; the % refers to the signal ratio;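 note: plate controls were basal doxycycline-induced cells for no effect and cells given 10 µM MG132 for full effect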
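Cell line TMD8 (human ABC DLBCL), stably expressing tet-inducible CBG68-IkBa fusion and CBR; IMDM/0.5% FBS; cpd up to 46 uM; dox induction, 4 h, 37C/5% CO2; dual luminescence; green/red ratio; MG132 control.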
TbPFK ATP = Tb phosphofructokinase inhibition, orthogonal luminescence; Tb PFK enzyme, ATP depletion, Kinase-Glo Plus luminescence; 1,100 tested, 47% active; AID 504636; shares compounds with Tb PFK inh-1; Potency, µM (top dose mostly 57.5 µM), for the others: at the top dose inhibition; calls by dose curve; note: nearly all actives have a fitted effect of over 60% in size
Tb PFK inh-2 = validation of T. brucei phosphofructokinase inhibitors. Potency, µM (highest dose often 57.5 µM), inactives show at the highest dose activity change, negative = inhibition, most hits filed as inhibitors. purified T. brucei PFK, ADP-Glo luminescence, 45 min. 1,100 tested, 41% active. shares compounds with Tb PFK inh-1;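 note: plate controls were full PFK enzyme control for no effect and no enzyme control for full effect; nearly all actives have a fitted effect of over 60% in size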
The depositor's hits bear a star; ? = inconclusive; . = no result shown; ! = repeats disagree. Hits are enriched below; roughly 0.27% of the tested compounds scored in any of these assays. Unless noted, calls come from the whole dose curve; as a rule, active = well fitted curve in the direction sought with a large enough effect; inconclusive = small, poorly fitted or top-dose-only effect, or another doubt; inactive = no such curve, though single readings can be large; an effect the other way counts as inactive or inconclusive. Potency is the fitted concentration of half-maximal effect.

SMILES	Tb PFK inh-1	MBNL1 CUG block	B2AR arrestin	Chronic BCR inh	TbPFK ATP	Tb PFK inh-2
NS(=O)(=O)c1cccc(C(=O)NC2CCSc3ccccc32)c1 (stereo not given)	3%	-4%	0%	1%	.	.
C=CCN1CCc2cccc3c2[C@H]1Cc1ccc(O)c(O)c1-3	?	-4%	0%	-1%	6µM*	6µM*
O=C(O)/C=C/c1ccc(O)c(O)c1	?	5%	1%	0%	.	.
Cc1ccc(S(=O)(=O)N(C(=O)c2ccncc2)c2ccc(OC(=O)c3ccncc3)c3ccccc23)cc1	17µM*	4%	0%	?	2.4µM*	2.7µM*
CN(C)C(=O)c1cccc(-c2csc(N3CCC(C(N)=O)CC3)n2)c1	2%	.	0%	?	.	.
COc1ccc(CNC(=O)N2CCN(c3cccc(Cl)c3)CC2)cc1OC	27µM*	-1%	0%	?	12µM*	24µM*
NS(=O)(=O)c1ccc(NC(=O)Nc2ccc(C(F)(F)F)cc2)cc1	?	.	0%	1%	6µM*	13µM*
COc1cc(SSc2cc(OC)cc([N+](=O)[O-])c2N)c(N)c([N+](=O)[O-])c1	3.4µM*	?	14µM*	?	2.4µM*	2.7µM*
NC(=O)c1ccc(NC(=O)CCCNC(=O)c2ccc(Cl)cc2)cc1	-17%	-3%	0%	-1%	.	.
O=C1CC(c2cccnc2)=NN1c1ccc(Cl)cc1Cl	?	.	-1%	7%	-9%	-1%
Cc1cccc(CSC2=NCCN2S(=O)(=O)c2ccc(F)cc2)c1	1%	-3%	-1%	3%	.	.
O=[N+]([O-])c1ccc(C2CC(c3ccccc3)=Nc3ccccc3S2)cc1 (stereo not given)	?	-6%	0%	?	7%	1%
O=C(CSc1nnc(CNc2ccc(F)cc2)o1)N1CCCc2ccccc21	27µM*	5%	0%	0%	12µM*	27µM*
CCc1nnc(NC(=O)C(=O)NCCOC(=O)c2ccccc2Cl)s1	?	-6%	0%	-8%	-29%	?
O=C(CSC1=NS(=O)(=O)c2ccccc2N1)c1ccccc1	?	.	0%	?	21µM*	?
O=C(Nc1cccs1)Nc1ccc(F)cc1F	-12%	-1%	-1%	0%	.	.
Cc1cc(C(F)(F)F)c2c(N)c(C(=O)Nc3c(Cl)cccc3Cl)sc2n1	.	.	.	-5%	.	.
c1ccc(NCc2ccncc2)cc1	-24%	-5%	0%	-7%	.	.
O=C(NCc1ccc(Cl)c(Cl)c1)c1ccco1	9.5µM*	?	0%	2%	6µM*	12µM*
O=C(OCC(=O)N1CCN(c2cccc(Cl)c2)CC1)c1ccco1	21µM*	.	0%	0%	24µM*	?
CCCSc1ccc([C@H]2N[C@@](CC(C)C)(C(=O)OC)[C@H]3C(=O)N(CC)C(=O)[C@@H]23)cc1	0%	.	0%	2%	.	.
CCOC(=O)c1ccc(S(=O)(=O)N2CC(=O)Nc3ccccc32)cc1	1%	?	-1%	2%	.	.
COc1ccc2c(CC(=O)OCC(=O)Nc3cccc(C)c3)coc2c1	?	.	0%	-1%	?	?
Nc1cc(=O)[nH]c(SCC(=O)Nc2ccc(F)c(Cl)c2)n1	?	-2%	0%	?	?	30µM*
O=C(CSc1nnc(Cc2ccc(Cl)cc2)o1)Nc1ccccc1	?	1%	0%	-4%	?	?
SMILES	Tb PFK inh-1	MBNL1 CUG block	B2AR arrestin	Chronic BCR inh	TbPFK ATP	Tb PFK inh-2
CC(=O)N1CCN(C(=S)c2cccc([N+](=O)[O-])c2)CC1	3%	?	-1%	-2%	.	.
c1ccc(CCNc2ccccc2)cc1	0%	4%	0%	?	.	.
C/C(=N\NC(=O)c1cc2ccccc2cc1O)c1cccs1	26%	-2%	0%	-7%	.	.
Cc1ccc(/C=C2/NC(=O)N(Cc3ccccc3F)C2=O)o1	?	8%	5%	-15%	?	-27%
CCOc1ccc(NC(=O)CCS(=O)(=O)c2ccc(Br)cc2)cc1	15µM*	-2%	2%	-2%	2.7µM*	4.8µM*
Clc1cccc(CN2C3=NCCCN3c3ccccc32)c1	?	?	-1%	2%	?	?
CCOc1ccc(C(C)=O)cc1N1C(=O)C2C3C=CC(O3)C2C1=O (stereo not given)	?	-7%	-1%	?	-20%	?
Clc1ccc(CN2C3=NCCN3c3ccccc32)cc1	24µM*	-9%	-1%	0%	21µM*	27µM*
CSc1ccc(NC(=O)Nc2ccc(C(=O)NCC(=O)O)cc2)cc1	13µM*	?	0%	5%	8.5µM*	?
CCN(C(=O)CN1CCCCCC1)c1c(N)n(Cc2ccccc2)c(=O)[nH]c1=O	2%	.	6%	?	.	.
COc1cc(CC(=O)NNC(=O)c2cc(C)oc2C)cc(OC)c1OC	0%	-4%	2%	-2%	.	.
O=C(OCC(=O)N1CCN(c2ccccc2)CC1)c1cccc(Cl)c1	-2%	-16%	-3%	-12%	.	.
Cn1c(=O)[nH]c(=O)c2c1nc(SCCN1CCCCC1)n2Cc1ccccc1	0%	2%	0%	?	.	.
O=[N+]([O-])c1ccc(N2CCN(C(=S)c3cccc([N+](=O)[O-])c3)CC2)cc1	19µM*	15%	-1%	?	9.5µM*	24µM*
CC(NC(=O)CCl)c1ccc(Cl)c(Cl)c1 (stereo not given)	19µM*	-1%	0%	?	21µM*	24µM*
CCOc1cccc(N2C(=O)/C(=C/c3ccco3)C(=O)NC2=S)c1	?	5%	0%	2%	?	?
COc1cc(N[C@@H](C)CCCN)c2ncccc2c1	.	.	.	.	4%	-5%
O=C(NC(=S)Nc1ccccc1C(=O)O)c1ccc2ccccc2c1	?	.	-1%	?	-24%	?
O=C(CSc1ccc(Cl)cc1)NCc1ccco1	?	-5%	0%	-8%	14%	-17%
c1ccc(OCCN2C3=NCCN3c3ccccc32)cc1	21µM*	-4%	-1%	-1%	24µM*	?
COCCNC(=O)Cn1nc(-c2ccc(Cl)cc2)c2ccccc2c1=O	-1%	-12%	-1%	1%	.	.
O=C(C1CCCN(c2ncnc3c2nc2n3CCCCC2)C1)N1CCN(c2ccc(Cl)cc2)CC1 (stereo not given)	0%	-3%	0%	8%	.	.
Cc1cc(NC(=O)Nc2ccc(Cl)c(Cl)c2)n(-c2ccccc2)n1	19µM*	-10%	0%	?	?	-14%
CC[C@@]1(C(=O)OC)N[C@H](CN(C)S(=O)(=O)c2ccccc2)[C@@H]2C(=O)N(C)C(=O)[C@@H]21	1%	.	-1%	-3%	.	.
